Screening data deposited in PubChem by The Scripps Research Institute Molecular Screening Center.
CHRM4 antagonist: antagonists of human muscarinic M4 receptor (CHRM4); CHO-hM4 cells, ACh EC80, Fluo-8 calcium fluorescence; inhibition, % at 3 µM; actives 0.73% (n = 360,000); AID 624125;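 active = inhibition above its plate's cutoff, the mean inhibition of sample wells plus 3 SD, cut at about 27% in these data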;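 also: 0% = acetylcholine EC80 with DMSO and 100% = DMSO without agonist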
Target sequence (P08173 whole entry, looked up): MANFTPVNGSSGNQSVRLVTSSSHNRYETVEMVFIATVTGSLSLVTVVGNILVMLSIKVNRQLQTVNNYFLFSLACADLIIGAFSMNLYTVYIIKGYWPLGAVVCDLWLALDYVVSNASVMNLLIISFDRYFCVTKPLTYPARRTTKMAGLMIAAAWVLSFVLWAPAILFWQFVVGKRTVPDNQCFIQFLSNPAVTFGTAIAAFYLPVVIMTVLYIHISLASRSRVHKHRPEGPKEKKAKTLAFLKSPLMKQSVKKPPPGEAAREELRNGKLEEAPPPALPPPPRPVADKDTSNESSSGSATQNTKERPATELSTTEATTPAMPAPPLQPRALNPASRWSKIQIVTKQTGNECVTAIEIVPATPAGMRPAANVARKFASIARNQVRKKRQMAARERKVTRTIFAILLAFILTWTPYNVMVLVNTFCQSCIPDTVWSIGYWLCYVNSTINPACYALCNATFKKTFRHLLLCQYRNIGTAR
CHO-K1 Ca PAM: counter-screen for M1 PAMs: effect in parental CHO-K1 cells | ATP EC20, Fluo-8 calcium fluorescence; 0% at ATP EC20, 100% at ATP max | activation, % at 3 µM | actives 0.02% (n = 360,000) | AID 602247;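 active = activation above the run cutoff, the mean activation of all test compounds plus 3 SD, cut at about 40% in these data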;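 also: peak over basal fluorescence ratio in a 140 s read after ATP addition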
M1 ag parental: counter-screen for M1 agonists: effect in parental CHO-K1 cells | Fluo-8 calcium fluorescence; scaled to maximal ATP response, vehicle zero | activation, % at 3 µM | actives 0.48% (n = 360,000); in the data active = activation above about 15%;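 also: untransfected CHO-K1 host cells lacking M1 receptor as counterscreen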
CHO-K1 Ca antag: M1 antagonist counterscreen hit in parental CHO-K1 cells. ATP-induced calcium, Fluo-8 fluorescence. inhibition, % at 3 µM. actives 0.6% (n = 360,000). AID 602250;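 active = inhibition above a per-plate cutoff, the plate's mean sample inhibition plus 3 SD, cut at about 24% in these data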;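 also: 0% = DMSO plus EC80 ATP and 100% = DMSO alone without ATP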
M4 ag: agonists of human muscarinic M4 receptor (CHRM4) | P08173 | CHO-K1 hM4/Gqi5, Fluo-8 calcium fluorescence; vehicle 0%, full acetylcholine response 100% | activation, % at 3 µM | actives 0.14% (n = 360,000) | AID 624127;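 active = activation above the run mean over all test wells plus 3 SD, cut at about 32% in these data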;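 also: peak over basal fluorescence ratio per well then scaled between controls; 0% = DMSO wells and 100% = acetylcholine at EC100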
CHRM4 PAM: CHRM4 positive allosteric modulation | AID 624126 | CHO-K1 hM4/Gqi5, Fluo-8 calcium fluorescence, ACh EC20; 0% = ACh EC20, 100% = maximal ACh | actives 0.4% (n = 360,000) | P08173 | activation, % at 3 µM;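 active = activation above its plate's cutoff, the mean activation of sample wells plus 3 SD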
* marks the source's active call; other numbers are inactive results; ! = a repeat was not active. The list is not random: actives were taken first. Their share in the collection is about 2%.

SMILES | CHRM4 antagonist | CHO-K1 Ca PAM | M1 ag parental | CHO-K1 Ca antag | M4 ag | CHRM4 PAM
OC(c1cc(C(F)(F)F)nc2c(C(F)(F)F)cccc12)C1CCCCN1 (centres undefined) | 4 | -3 | 2 | 20 | 15 | 0
COc1ccc(OC)c(NS(=O)(=O)c2ccc(-n3cccn3)cc2)c1 | -8 | -10 | 2 | 26* | 4 | -3
CC(C)[C@H](NC(=O)OCc1ccccc1)C(=O)OCC(=O)NC1(C#N)CCCC1 | 1 | -22 | 0 | 11 | 1 | 16*
C[C@]12CCC(=O)C=C1CC[C@@H]1[C@@H]2CC[C@@]2(C)[C@H]1CC[C@@]21CCC(=O)O1 | 30* | -7 | 4 | -9 | 6 | -20
CCn1c(-c2ccccc2)c[nH]c1=S | -7 | -2 | 0 | 5 | 1 | 15
COc1cc(OC)cc(C(=O)Nc2cccc(N3CCCC3)c2)c1 | 28* | 5 | 0 | -21 | 1 | -10
O=C(c1cc(-c2ccc(Cl)cc2Cl)on1)N1CCN(C(=O)c2ccco2)CC1 | -3 | -7 | -1 | 25* | 2 | 1
Cc1ccc(C(=O)N2CCc3cc4c(cc3C2C)OCCCO4)cc1 (centres undefined) | 0 | 17 | 5 | -16 | 6 | -16
Cc1ccc(S(=O)(=O)N2C[C@H]3C(=O)C[C@@H](c4ccccc4)N(S(=O)(=O)c4ccc(C)cc4)[C@H]3C[C@H]2c2cccs2)cc1 | 0 | 7 | 0 | 1 | 0 | -2
C[C@@H]1CN([C@H](C)CO)C(=O)CCCn2nncc2CO[C@H]1CN(C)Cc1ccc2cccnc2c1 | 0 | 2 | 0 | -5 | 0 | -1
Cc1cc(C)c2c(CN3CCOCC3)cc(=O)oc2c1 | 4 | 11 | 3 | -1 | 6 | -15
O=C(COc1ccc2c(c1)OCO2)Nc1ccccc1F | -2 | 9 | 0 | 2 | 1 | 5
COc1cc(OC)cc(C(=O)Nc2cccc(C(C)=O)c2)c1 | 13 | 13 | 1 | -18 | 2 | -6
Cc1ccc(F)c(CNC(=O)C2CCC(=O)N(Cc3ccccn3)C2)c1F (centres undefined) | -6 | 0 | 0 | 27* | 1 | 1
O=C(/C=C/Nc1ccccc1)c1ccc(Oc2ncccn2)cc1 | 8 | -7 | 0 | 26* | 2 | 2
COc1ccccc1OCC(=O)Nc1ncc(C)s1 | 7 | -14 | 0 | -4 | 2 | -1
CCOC1=C2CN(S(=O)(=O)c3ccc(C)cc3)[C@H](c3ccccc3)C[C@H]2n2c(=O)n(-c3ccccc3)c(=O)n2C1 | -14 | 9 | 0 | 10 | 0 | 9
Oc1ccccc1C1=NC(c2ccccc2)NC(c2ccccc2)C1 (centres undefined) | -12 | -16 | 0 | 26* | 2 | 1
COCCn1c(=O)[nH]c2cc(C(=O)NC(C)C)ccc2c1=O | -7 | 7 | 0 | -12 | 0 | 20*
CC(C)C[C@H]1CNC(=S)N1CC1CCN(CCCC2CCCC2)CC1 | 34* | 9 | 1 | -15 | 1 | -14
CC(C)(C)N(Cc1ccccc1)C(=O)c1ccc2c(c1)OCCO2 | 29* | -6 | 1 | 11 | 3 | -17
COCCCNC(=O)Cn1c(=O)n(CC(=O)NCCc2ccc(OC)c(OC)c2)c(=O)c2sccc21 | -5 | 26 | 1 | -16 | 1 | 32
COc1ccccc1OCC(=O)Nc1sc2c(c1C(=O)NCC1CCCO1)CCC2 (centres undefined) | -7 | 11 | 3 | -9 | 6 | -12
CC(C)C#Cc1ccc2c(c1)O[C@@H](CN(C)S(=O)(=O)c1cn(C)cn1)[C@@H](C)CN([C@H](C)CO)S2(=O)=O | 5 | 16 | 0 | -15 | 2 | -3
CCOC(=O)[C@]12CCCC=C1N(Cc1ccc3c(c1)OCO3)C(=O)[C@H](CC(=O)NCc1ccc(C)o1)C2 | -11 | 30 | 2 | -31 | 2 | 3
SMILES | CHRM4 antagonist | CHO-K1 Ca PAM | M1 ag parental | CHO-K1 Ca antag | M4 ag | CHRM4 PAM
CCc1ccc(-c2cc(C)no2)cc1S(=O)(=O)NCCCN1CCN(c2ccccc2)CC1 | 31* | -6 | 13 | 10 | 25 | -13
O=C(CSc1nnc(NC(=O)c2c(F)cccc2F)s1)NCc1ccc(F)cc1 | 4 | 14 | 0 | -4 | 0 | 3
CCC(C)(C(=O)NC1CCCC1)N(Cc1cccs1)C(=O)c1ccc2c(c1)OCO2 (centres undefined) | -6 | 19 | 16* | 3 | 2 | 3
Cc1ccccc1Nc1nc(N)nc(CSc2nc3ccccc3c(=O)n2CCCO)n1 | -6 | 19 | 4 | -26 | 20 | 3
NS(=O)(=O)c1cccc(NC(=O)COC(=O)CCCc2c[nH]c3ccccc23)c1 | -3 | -3 | 0 | -6 | 1 | 5
COc1cccc(N(C(=O)c2cccs2)c2nc3ccccc3s2)c1 | 1 | -9 | 0 | 26* | 0 | -1
Cc1ccc(/C=C2\C(=O)NC(=O)N2C)o1 | 4 | 10 | 0 | 4 | 1 | -1
Cc1cccc(CS(=O)(=O)Cc2ccc(C(=O)NCc3ccccc3)o2)c1 | 1 | 11 | 6 | -13 | 6 | -7
O=C(NCC(c1ccco1)N1CCc2ccccc21)C(=O)Nc1ccccc1 (centres undefined) | 7 | -19 | 0 | 25* | 1 | -8
COC(/C(=N/O)c1ccc(Cl)cc1)c1ccccc1 (centres undefined) | 28* | -17 | 9 | 31* | 5 | -15
CSc1nc2c(c(=O)[nH]1)C(c1ccc(Br)cc1)CC(=O)N2 (centres undefined) | 1 | 6 | 16* | 8 | 0 | 3
O=S(=O)(c1ccsc1)N1CC=C(c2ccccc2)CC1 | -4 | 4 | 2 | -8 | 2 | -5
Cc1cc(C)c2c(n1)sc1c(N3CCN(C)CC3)ncnc12 | 17 | -21 | 0 | 7 | 1 | 25
COc1ccc(C(=O)Nc2ccc(S(=O)(=O)N3CCc4ccccc43)cc2)cc1 | 42* | -7 | 3 | 21 | 18 | -27
CC[C@@]1(C(=O)OC)N[C@H](CN(C)S(=O)(=O)c2ccc(C(C)(C)C)cc2)[C@@H]2C(=O)N(Cc3ccccc3)C(=O)[C@@H]21 | -2 | 7 | 0 | 0 | 0 | 6
Cc1cc(/C=N/n2cnnc2)c(C)n1-c1ccc(OCc2ccccc2F)cc1 | 31* | -9 | 8 | 18 | 8 | -15
CCC(C)N(C(=O)COC(=O)CCc1c[nH]c2ccccc12)C1CCS(=O)(=O)C1 (centres undefined) | -10 | 9 | 1 | -4 | 4 | 6
